# Experimental data as given in PubChem BioAssay (EPA / NIEHS).
# Results filed as inconclusive are left out. Active and inactive are the calls of the source. How the source made its calls: active means hit-call score of the fitted dose curve at least 0.9, where 1 is the maximum; inconclusive means response in the unintended direction; inactive means score below 0.9.
# Columns and labels:
# [1] = molecular target: human Esterase Plasma (ES), BCHE (gene 590) (UniProt P06276); assay: NVS_ENZ_hES: NovaScreen (NVS) Enzymatic Assay for human Esterase Plasma (ES) (AID 2283157)
# human Esterase Plasma (ES), BCHE (gene 590), sequence (P06276 whole entry, looked up): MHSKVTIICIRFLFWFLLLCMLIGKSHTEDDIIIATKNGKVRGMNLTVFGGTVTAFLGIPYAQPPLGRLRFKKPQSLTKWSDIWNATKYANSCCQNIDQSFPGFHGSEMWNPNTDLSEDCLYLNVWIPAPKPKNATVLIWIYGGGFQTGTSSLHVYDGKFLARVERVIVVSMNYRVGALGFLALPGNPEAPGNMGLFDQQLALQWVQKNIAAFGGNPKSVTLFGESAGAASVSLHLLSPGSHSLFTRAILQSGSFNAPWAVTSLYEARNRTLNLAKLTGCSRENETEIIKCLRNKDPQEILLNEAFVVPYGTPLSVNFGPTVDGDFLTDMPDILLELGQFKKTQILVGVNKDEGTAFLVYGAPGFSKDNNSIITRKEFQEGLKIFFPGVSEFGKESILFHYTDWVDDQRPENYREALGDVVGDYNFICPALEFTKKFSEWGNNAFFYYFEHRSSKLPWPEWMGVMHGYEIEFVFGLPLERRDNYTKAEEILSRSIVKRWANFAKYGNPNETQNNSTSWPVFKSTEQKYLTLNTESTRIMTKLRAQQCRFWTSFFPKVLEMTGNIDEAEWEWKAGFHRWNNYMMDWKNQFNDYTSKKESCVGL
# Procedure, shortened: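 Cell-free enzyme assay using esterase extracted from human plasma; colorimetric absorbance read 0.25 hour after dosing. Single-concentration duplicate screen at 25 uM, then concentration-response up to 50 uM; loss of signal scored against DMSO baseline.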
# [2] = molecular target: Collagenase 3 (Homo sapiens) (UniProt P45452); assay: NVS_ENZ_hMMP13: NovaScreen (NVS) Enzymatic Assay for human Matrix Metalloproteinase-13 (MMP13) (AID 2283182)
# Procedure, shortened: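 Recombinant MMP13 cleaving fluorescent substrate, cell-free, measured 1 h after dosing. Primary duplicate screen at 25 uM; actives tested in concentration-response up to 50 uM; loss of signal relative to DMSO.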
# [3] = molecular target: human Colony Stimulating Factor 1 Receptor (CSF1R), CSF1R (gene 1436) (UniProt P07333); assay: NVS_ENZ_hCSF1R: NovaScreen (NVS) Enzymatic Assay for human Colony Stimulating Factor 1 Receptor (CSF1R) (AID 2283150)
# Procedure, shortened: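 Cell-free recombinant human CSF1R kinase with fluorescent substrate, product separated by electrophoretic mobility shift; read 1 h after dosing. Primary screen at 25 uM in duplicate, actives then in concentration-response up to 50 uM, relative to DMSO.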
# [4] = molecular target: Histone deacetylase 3 (Homo sapiens) (UniProt O15379); assay: NVS_ENZ_hHDAC3: NovaScreen (NVS) Enzymatic Assay for human Histone Deacetylase 3 (HDAC3) (AID 2283163)
# Procedure, shortened: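 Recombinant human HDAC3 with fluorescent substrate, 1 h after dosing; product separated from substrate by electrophoretic mobility shift and read by fluorescence. Primary screen at 25 uM in duplicate; actives (e.g. ≥30% inhibition) retested in concentration-response up to 50 uM.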
# [5] = molecular target: Glycogen synthase kinase-3 beta (Homo sapiens) (UniProt P49841); assay: NVS_ENZ_hGSK3b: NovaScreen (NVS) Enzymatic Assay for human Glycogen Synthase Kinase-3 beta (GSK3b) (AID 2283165)
# Glycogen synthase kinase-3 beta (Homo sapiens), sequence (P49841 whole entry, looked up): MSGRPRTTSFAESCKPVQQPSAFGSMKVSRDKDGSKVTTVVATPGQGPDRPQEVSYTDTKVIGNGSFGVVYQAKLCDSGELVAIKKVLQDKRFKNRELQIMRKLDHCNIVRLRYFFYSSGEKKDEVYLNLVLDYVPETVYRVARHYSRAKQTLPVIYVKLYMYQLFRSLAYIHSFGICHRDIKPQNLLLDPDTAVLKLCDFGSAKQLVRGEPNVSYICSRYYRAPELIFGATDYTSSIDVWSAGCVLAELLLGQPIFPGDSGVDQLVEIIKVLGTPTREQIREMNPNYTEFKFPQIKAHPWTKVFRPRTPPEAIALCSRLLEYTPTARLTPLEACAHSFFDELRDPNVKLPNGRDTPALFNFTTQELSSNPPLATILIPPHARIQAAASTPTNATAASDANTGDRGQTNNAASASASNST
# Procedure, shortened: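 Recombinant enzyme with specific fluorescent substrate, 1 h, product separated by electrophoretic mobility shift. Primary duplicate screen at 25 uM; actives (e.g. 30% inhibition) followed in singleton concentration-response to 50 uM. Signal loss fitted versus DMSO.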
# [6] = molecular target: human Elastase, ELANE (gene 1991) (UniProt P08246); assay: NVS_ENZ_hElastase: NovaScreen (NVS) Enzymatic Assay for human Elastase (AID 2283153)
# Procedure, shortened: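 Cell-free elastase from human neutrophils, 1.5 h after dosing, activity read by absorbance. Primary screen in duplicate at 25 uM; hits (e.g., 30% inhibition) rerun in singleton concentration-response up to 50 uM, fitted versus DMSO.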
# [7] = molecular target: human Ephrin type-A Receptor 1 (EphA1), EPHA1 (gene 2041) (UniProt P21709); assay: NVS_ENZ_hEphA1: NovaScreen (NVS) Enzymatic Assay for human Ephrin type-A Receptor 1 (EphA1) (AID 2283158);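 further: activity is signal loss versus DMSO meaning EphA1 kinase inhibition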
# Procedure, shortened: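 Chemicals first tested in duplicate at 25 uM against recombinant EphA1 with a fluorescent substrate; those passing threshold went to singleton dose-response topping at 50 uM. Activity read 1 h later as mobility-shift fluorescence, loss of signal relative to DMSO.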
# [8] = molecular target: human Janus Kinase 2 (Jak2), JAK2 (gene 3717) (UniProt O60674); assay: NVS_ENZ_hJak2: NovaScreen (NVS) Enzymatic Assay for human Janus Kinase 2 (Jak2) (AID 2283169)
# Procedure, shortened: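 Cell-free recombinant human JAK2 enzyme activity assay, fluorescence/electrophoretic mobility shift read 1 h after dosing. Screened in duplicate at 25 uM, then concentration-response up to 50 uM; activity as signal loss relative to DMSO.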
# [9] = molecular target: human LYN Proto-Oncogene, Src family Tyrosine Kinase (LynA), LYN (gene 4067) (UniProt P07948); assay: NVS_ENZ_hLynA: NovaScreen (NVS) Enzymatic Assay for human LYN Proto-Oncogene, Src family Tyrosine Kinase (LynA) (AID 2283173)
# human LYN Proto-Oncogene, Src family Tyrosine Kinase (LynA), LYN (gene 4067), sequence (P07948 whole entry, looked up): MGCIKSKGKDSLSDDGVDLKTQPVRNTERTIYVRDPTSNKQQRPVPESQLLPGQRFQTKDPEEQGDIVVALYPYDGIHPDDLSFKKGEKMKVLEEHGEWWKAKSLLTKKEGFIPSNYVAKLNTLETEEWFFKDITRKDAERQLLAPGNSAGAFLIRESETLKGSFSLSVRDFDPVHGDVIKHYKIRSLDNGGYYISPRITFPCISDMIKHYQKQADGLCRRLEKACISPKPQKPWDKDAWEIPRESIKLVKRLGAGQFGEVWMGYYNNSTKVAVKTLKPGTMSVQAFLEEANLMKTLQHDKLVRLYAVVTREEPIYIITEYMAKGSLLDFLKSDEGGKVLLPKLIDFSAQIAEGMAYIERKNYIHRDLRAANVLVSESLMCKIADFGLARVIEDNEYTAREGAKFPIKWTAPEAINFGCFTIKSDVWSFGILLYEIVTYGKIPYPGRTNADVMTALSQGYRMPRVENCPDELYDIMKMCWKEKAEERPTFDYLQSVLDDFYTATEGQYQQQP
# Procedure, shortened: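 Recombinant kinase with fluorescent substrate; product separated from substrate by electrophoretic mobility shift and read 1 h after dosing. Duplicate screen at 25 uM, then concentration-response up to 50 uM; activity scored as signal loss against DMSO.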
# [10] = molecular target: human Matrix Metalloproteinase-2 (MMP2), MMP2 (gene 4313) (UniProt P08253); assay: NVS_ENZ_hMMP2: NovaScreen (NVS) Enzymatic Assay for human Matrix Metalloproteinase-2 (MMP2) (AID 2283184)
# human Matrix Metalloproteinase-2 (MMP2), MMP2 (gene 4313), sequence (P08253 whole entry, looked up): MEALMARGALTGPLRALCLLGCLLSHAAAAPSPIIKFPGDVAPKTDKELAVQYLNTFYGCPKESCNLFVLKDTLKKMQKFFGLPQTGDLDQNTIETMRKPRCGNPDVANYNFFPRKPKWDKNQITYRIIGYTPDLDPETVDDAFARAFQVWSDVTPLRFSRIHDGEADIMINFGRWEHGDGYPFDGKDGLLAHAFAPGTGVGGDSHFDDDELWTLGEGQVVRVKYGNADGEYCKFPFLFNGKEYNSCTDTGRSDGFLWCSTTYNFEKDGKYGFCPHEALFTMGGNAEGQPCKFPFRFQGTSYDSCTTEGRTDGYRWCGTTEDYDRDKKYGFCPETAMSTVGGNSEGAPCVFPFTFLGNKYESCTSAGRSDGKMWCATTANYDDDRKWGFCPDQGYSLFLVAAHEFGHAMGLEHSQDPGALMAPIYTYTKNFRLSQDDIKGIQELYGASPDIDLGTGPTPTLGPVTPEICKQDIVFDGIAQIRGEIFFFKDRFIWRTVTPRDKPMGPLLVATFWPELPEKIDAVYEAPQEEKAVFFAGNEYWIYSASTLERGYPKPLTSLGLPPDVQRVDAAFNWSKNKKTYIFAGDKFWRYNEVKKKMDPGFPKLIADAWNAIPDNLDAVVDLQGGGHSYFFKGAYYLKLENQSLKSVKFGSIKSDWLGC
# Procedure, shortened: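 Cell-free recombinant MMP2 activity with a fluorescent substrate, read 1 h after dosing. Primary screen in duplicate at 25 uM; actives then run in concentration series; loss of signal fitted versus DMSO.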
# [11] = molecular target: human Matrix Metalloproteinase-9 (MMP9), MMP9 (gene 4318) (UniProt P14780); assay: NVS_ENZ_hMMP9: NovaScreen (NVS) Enzymatic Assay for human Matrix Metalloproteinase-9 (MMP9) (AID 2283190);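 further: cell-free recombinant MMP9 protease activity read by fluorescent substrate signal; active means inhibition seen as loss of fluorescence signal versus DMSO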
# human Matrix Metalloproteinase-9 (MMP9), MMP9 (gene 4318), sequence (P14780 whole entry, looked up): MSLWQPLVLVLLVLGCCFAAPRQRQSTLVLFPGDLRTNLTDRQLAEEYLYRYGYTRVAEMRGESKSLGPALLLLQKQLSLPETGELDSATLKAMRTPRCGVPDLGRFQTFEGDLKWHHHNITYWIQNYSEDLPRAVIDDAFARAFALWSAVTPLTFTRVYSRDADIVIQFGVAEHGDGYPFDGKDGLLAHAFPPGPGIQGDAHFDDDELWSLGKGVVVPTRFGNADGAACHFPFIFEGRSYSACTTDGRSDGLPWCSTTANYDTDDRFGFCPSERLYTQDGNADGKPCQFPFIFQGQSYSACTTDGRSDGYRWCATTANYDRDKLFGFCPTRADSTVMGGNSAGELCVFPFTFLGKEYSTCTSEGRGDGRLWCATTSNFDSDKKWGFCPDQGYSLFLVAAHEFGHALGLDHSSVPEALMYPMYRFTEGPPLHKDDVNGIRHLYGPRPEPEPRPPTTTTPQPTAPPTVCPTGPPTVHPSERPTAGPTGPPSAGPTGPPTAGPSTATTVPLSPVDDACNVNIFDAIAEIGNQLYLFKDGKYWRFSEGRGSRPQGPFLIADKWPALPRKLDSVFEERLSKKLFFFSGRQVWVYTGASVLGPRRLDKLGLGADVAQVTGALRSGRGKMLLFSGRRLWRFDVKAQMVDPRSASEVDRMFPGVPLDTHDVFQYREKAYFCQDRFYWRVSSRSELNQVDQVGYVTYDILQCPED
# Procedure, shortened: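 Extracted enzyme, fluorescent substrate, 1 h post-dose read. Single conc 25 uM in duplicate, then concentration series for actives. Activity = signal loss relative to DMSO negative control.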
# [12] = molecular target: human Matrix Metalloproteinase-3 (MMP3), MMP3 (gene 4314) (UniProt P08254); assay: NVS_ENZ_hMMP3: NovaScreen (NVS) Enzymatic Assay for human Matrix Metalloproteinase-3 (MMP3) (AID 2283185)
# Procedure, shortened: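 Cell-free recombinant human MMP3 activity, fluorescence intensity read 1 h after dosing. Primary screen duplicate at 25 uM, actives retested in concentration series; loss of signal vs DMSO baseline.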
# [13] = molecular target: human Insulin Receptor (InsR), INSR (gene 3643) (UniProt P06213); assay: NVS_ENZ_hInsR: NovaScreen (NVS) Enzymatic Assay for human Insulin Receptor (InsR) (AID 2283168)
# human Insulin Receptor (InsR), INSR (gene 3643), sequence (P06213 whole entry, looked up): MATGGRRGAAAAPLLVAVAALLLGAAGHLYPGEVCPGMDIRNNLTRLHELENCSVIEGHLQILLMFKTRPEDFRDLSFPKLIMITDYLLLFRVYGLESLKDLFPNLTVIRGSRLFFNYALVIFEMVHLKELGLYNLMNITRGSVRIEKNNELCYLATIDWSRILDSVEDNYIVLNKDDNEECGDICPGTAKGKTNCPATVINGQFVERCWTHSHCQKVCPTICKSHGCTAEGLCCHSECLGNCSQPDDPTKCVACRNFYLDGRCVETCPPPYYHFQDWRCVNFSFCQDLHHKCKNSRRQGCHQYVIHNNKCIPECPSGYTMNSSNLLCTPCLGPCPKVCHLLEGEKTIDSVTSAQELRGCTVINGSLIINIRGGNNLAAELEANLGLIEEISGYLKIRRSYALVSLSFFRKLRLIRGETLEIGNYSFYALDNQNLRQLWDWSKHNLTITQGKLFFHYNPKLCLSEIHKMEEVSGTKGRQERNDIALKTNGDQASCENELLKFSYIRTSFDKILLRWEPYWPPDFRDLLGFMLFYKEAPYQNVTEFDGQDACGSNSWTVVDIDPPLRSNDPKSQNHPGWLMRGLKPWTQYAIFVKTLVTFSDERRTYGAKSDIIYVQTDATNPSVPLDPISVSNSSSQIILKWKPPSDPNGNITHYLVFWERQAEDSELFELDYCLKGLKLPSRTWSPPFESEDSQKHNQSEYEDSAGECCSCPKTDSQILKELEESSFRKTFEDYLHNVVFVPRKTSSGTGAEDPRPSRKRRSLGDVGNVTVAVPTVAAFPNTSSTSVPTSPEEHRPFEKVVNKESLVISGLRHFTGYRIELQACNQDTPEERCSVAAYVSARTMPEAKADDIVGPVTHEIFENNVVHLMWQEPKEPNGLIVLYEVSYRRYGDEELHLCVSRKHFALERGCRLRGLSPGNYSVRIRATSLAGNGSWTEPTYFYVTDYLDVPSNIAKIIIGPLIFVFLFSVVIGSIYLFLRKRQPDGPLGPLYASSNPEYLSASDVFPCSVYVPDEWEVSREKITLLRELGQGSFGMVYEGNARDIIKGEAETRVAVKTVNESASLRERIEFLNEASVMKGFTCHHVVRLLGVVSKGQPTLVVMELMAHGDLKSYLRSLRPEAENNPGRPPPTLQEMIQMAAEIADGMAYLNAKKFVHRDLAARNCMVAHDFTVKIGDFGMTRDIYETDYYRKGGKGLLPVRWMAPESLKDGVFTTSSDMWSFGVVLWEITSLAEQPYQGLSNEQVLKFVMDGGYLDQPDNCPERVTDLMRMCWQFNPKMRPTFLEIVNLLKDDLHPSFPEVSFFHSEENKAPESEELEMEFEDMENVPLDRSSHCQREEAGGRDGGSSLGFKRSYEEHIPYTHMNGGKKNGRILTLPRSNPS
# Procedure, shortened: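 Fluorescent substrate phosphorylation by recombinant kinase, product resolved by electrophoretic mobility shift, read 1 h after dosing. Screened in duplicate at 25 uM; hits (e.g., 30% inhibition) run in concentration-response to 50 uM; DMSO as baseline.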
# [14] = molecular target: human c-Jun N-terminal Kinases (JNK2), MAPK9 (gene 5601) (UniProt P45984); assay: NVS_ENZ_hJNK2: NovaScreen (NVS) Enzymatic Assay for human c-Jun N-terminal Kinases (JNK2) (AID 2283171)
# Procedure, shortened: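 Cell-free recombinant human JNK2 activity assay; fluorescent substrate and product separated by electrophoretic mobility shift, read 1 h after dosing. Primary duplicate screen at 25 uM; actives run in concentration-response up to 50 uM, relative to DMSO.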
# [15] = molecular target: Mitogen-activated protein kinase 3 (Homo sapiens) (UniProt P27361); assay: NVS_ENZ_hMAPK3: NovaScreen (NVS) Enzymatic Assay for human Mitogen-Activated Protein Kinase 3 (MAPK 3) (AID 2283177)
# Mitogen-activated protein kinase 3 (Homo sapiens), sequence (P27361 whole entry, looked up): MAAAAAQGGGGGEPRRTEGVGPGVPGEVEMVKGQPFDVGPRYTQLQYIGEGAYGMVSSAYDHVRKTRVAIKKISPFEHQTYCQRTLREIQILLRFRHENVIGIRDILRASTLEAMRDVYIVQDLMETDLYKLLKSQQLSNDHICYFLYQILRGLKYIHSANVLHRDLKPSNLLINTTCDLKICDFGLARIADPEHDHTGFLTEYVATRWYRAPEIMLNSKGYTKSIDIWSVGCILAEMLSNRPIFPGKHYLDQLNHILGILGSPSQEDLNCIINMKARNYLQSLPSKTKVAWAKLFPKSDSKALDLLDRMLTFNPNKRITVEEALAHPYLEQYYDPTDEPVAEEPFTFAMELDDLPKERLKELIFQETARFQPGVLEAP
# Procedure, shortened: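 Cell-free enzymatic assay with recombinant protein and specific substrate; fluorescence and electrophoretic mobility shift read-out 1 h after dosing. Primary screen duplicate at 25 uM; actives then run in concentration-response up to 50 uM, loss of signal versus DMSO.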
# [16] = molecular target: human Matrix Metalloproteinase-7 (MMP7), MMP7 (gene 4316) (UniProt P09237); assay: NVS_ENZ_hMMP7: NovaScreen (NVS) Enzymatic Assay for human Matrix Metalloproteinase-7 (MMP7) (AID 2283183)
# human Matrix Metalloproteinase-7 (MMP7), MMP7 (gene 4316), sequence (P09237 whole entry, looked up): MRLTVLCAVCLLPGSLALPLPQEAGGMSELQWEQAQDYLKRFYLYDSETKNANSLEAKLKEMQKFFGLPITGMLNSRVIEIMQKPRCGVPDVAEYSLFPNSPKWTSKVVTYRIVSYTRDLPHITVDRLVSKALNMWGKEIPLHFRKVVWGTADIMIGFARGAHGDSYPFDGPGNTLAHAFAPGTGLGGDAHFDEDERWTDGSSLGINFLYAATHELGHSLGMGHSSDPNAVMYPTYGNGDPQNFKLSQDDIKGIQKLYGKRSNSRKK
# Procedure, shortened: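 Cell-free fluorescence enzymatic assay read 1 h after compound addition, activity loss analyzed against DMSO. Primary duplicate testing at 25 uM; compounds meeting threshold rerun in singleton concentration-response up to 50 uM.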
# [17] = molecular target: human MAP Kinase-Activated Protein Kinase 2 (MAPKAPK2), MAPKAPK2 (gene 9261) (UniProt P49137); assay: NVS_ENZ_hMAPKAPK2: NovaScreen (NVS) Enzymatic Assay for human MAP Kinase-Activated Protein Kinase 2 (MAPKAPK2) (AID 2283178)
# Procedure, shortened: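 Cell-free recombinant human MAPKAPK2 activity measured by fluorescence with electrophoretic mobility shift separation of substrate and product, 1 hr after dosing. Loss of signal versus DMSO; primary screen at 25 uM, concentration-response up to 50 uM.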
# [18] = molecular target: human Mitogen- and Stress-activated Protein Kinase-1 (Msk1), RPS6KA5 (gene 9252) (UniProt O75582); assay: NVS_ENZ_hMsk1: NovaScreen (NVS) Enzymatic Assay for human Mitogen- and Stress-activated Protein Kinase-1 (Msk1) (AID 2283187)
# Procedure, shortened: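 Recombinant kinase with fluorescent substrate; product separated by electrophoretic mobility shift, read 1 h after dosing. Screened in duplicate at 25 uM; hits (e.g. ≥30% inhibition) tested in concentration–response up to 50 uM. DMSO baseline.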
smiles,measurement,setting,value
COC(=O)c1c(Cl)c(Cl)c(C(=O)OC)c(Cl)c1Cl,outcome,[1],inactive
same,outcome,[2],inactive
COCCOc1cc2cc(C(=O)NC3CCN(C(C)C)CC3)n(CC(=O)Nc3ccc(Cl)cn3)c2cn1,outcome,[3],inactive
same,AC50,[1],23.3 µM (active)
same,outcome,[4],inactive
same,outcome,[5],inactive
CNS(=O)(=O)c1cc(C(=O)N2CCC(CCN3C4CCC3CC(n3c(C)nc5ccccc53)C4)(c3cccc(F)c3)CC2)c(Cl)cc1F (stereo not given),AC50,[3],39.1 µM (active)
same,AC50,[6],8.03 µM (active)
same,outcome,[7],inactive
same,outcome,[5],inactive
same,AC50,[8],10.2 µM (active)
same,outcome,[9],inactive
same,AC50,[2],14.5 µM (active)
same,AC50,[10],8.32 µM (active)
same,AC50,[11],8.37 µM (active)
COc1cccc(-c2ccc(/C=C\CN3CCCCCC3)cc2Cl)c1,AC50,[1],1.78 µM (active)
same,outcome,[5],inactive
CCc1cc(SCc2sc(-c3ccc(C(F)(F)F)cc3)nc2CN2CCN(c3ccc(OC)cc3)CC2)ccc1OCC(=O)O,AC50,[6],2.7 µM (active)
same,outcome,[5],inactive
same,AC50,[2],5.85 µM (active)
same,AC50,[10],19.8 µM (active)
same,outcome,[12],inactive
same,AC50,[11],8.8 µM (active)
CC1(C)C(=O)N(Br)C(=O)N1Br,outcome,[5],inactive
CC[C@H]1OC(=O)[C@H](C)[C@@H](O[C@H]2C[C@@](C)(OC)[C@@H](O)[C@H](C)O2)[C@H](C)[C@@H](O[C@@H]2O[C@H](C)C[C@H](N(C)C)[C@H]2O)[C@](C)(O)C[C@@H](C)C(=O)[C@H](C)[C@@H](O)[C@]1(C)O,outcome,[13],inactive
O=C1OC(=O)C2C3C=CC(C3)C12 (stereo not given),outcome,[5],inactive
CC(C)=CCCC(C)=CC=O,outcome,[5],inactive
COCCOCCOCCOC,outcome,[13],inactive
same,outcome,[11],inactive
O=C(O)c1cccc(N(Cc2cccnc2)c2ccc(OC(F)F)c(OC(F)F)c2)c1,AC50,[14],4.96 µM (active)
same,outcome,[15],inactive
CCOCCOCCOCCO,AC50,[16],28.2 µM (active)
CC(C)(O)c1coc(S(=O)(=O)NC(=O)Nc2c3c(cc4c2CCC4)CCC3)c1,AC50,[2],20.6 µM (active)
CCCCCCCCCCCCCCCO,outcome,[2],inactive
O=C(O)CCN(C1(C(=O)NO)CCCC1)S(=O)(=O)c1ccc(Oc2ccc(F)cc2)cc1,AC50,[2],0.0041 µM (active)
same,AC50,[10],0.0139 µM (active)
same,AC50,[12],8.47 µM (active)
same,AC50,[11],0.00365 µM (active)
CC(C)=CCCC(C)CCO (stereo not given),outcome,[5],inactive
Cn1c(=O)cc(Oc2ccc(F)cc2F)c2cnc(NCC(C)(C)O)nc21,AC50,[14],0.00703 µM (active)
same,AC50,[15],34.6 µM (active)
C=CC(=C)CCC=C(C)C,AC50,[16],6.56 µM (active)
COC(=O)CC(=O)OC,AC50,[10],7.18 µM (active)
same,outcome,[11],inactive
CCCCCCc1ccc(O)cc1O,outcome,[16],inactive
O=C(O)c1cccc(Oc2ccccc2)c1,outcome,[9],inactive
same,outcome,[16],inactive
CC(C)CCCCCCCOC(=O)CCCCC(=O)OCCCCCCCC(C)C,outcome,[9],inactive
same,outcome,[2],inactive
Nc1nc2ncc(CNc3ccc(C(=O)N[C@@H](CCC(=O)O)C(=O)O)cc3)nc2c(=O)[nH]1,AC50,[5],41.1 µM (active)
same,AC50,[17],37.4 µM (active)
NC(=O)NO,outcome,[9],inactive
same,outcome,[11],inactive
CCCCCCCCO,outcome,[5],inactive
O=C(NS(=O)(=O)/C=C/c1ccccc1)c1ccc(F)cc1Cl,outcome,[15],inactive
CC[C@H](C)C(=O)O[C@H]1C[C@@H](C)C=C2C=C[C@H](C)[C@H](CC[C@@H]3C[C@@H](O)CC(=O)O3)[C@H]21,outcome,[5],inactive
same,outcome,[15],inactive
same,outcome,[16],inactive
same,outcome,[10],inactive
same,outcome,[11],inactive
CCOC(=O)c1ccc(C2CCC(NC[C@H](O)COc3ccc(O)c(NS(C)(=O)=O)c3)CC2)cc1 (stereo not given in full),AC50,[11],12.7 µM (active)
CC(C)c1cccc(C(C)C)c1N1C(=O)c2ccc(O)cc2C1=O,outcome,[9],inactive
same,outcome,[15],inactive
same,outcome,[16],inactive
same,outcome,[10],inactive
same,outcome,[18],inactive
Clc1nc(Cl)c(Cl)c(Cl)c1Cl,outcome,[5],inactive
same,outcome,[13],inactive
CC(C)=CCC/C(C)=C/CO,outcome,[5],inactive
C=CCCCCCCCCC(=O)O,outcome,[10],inactive
Cc1ccc(S(=O)(=O)O)cc1C,outcome,[5],inactive
Fc1ccccc1[C@@H](F)COC1CCC(Nc2ncnc3[nH]ncc23)CC1 (stereo not given in full),outcome,[2],inactive
same,outcome,[11],inactive
CC(C)CC(C)(O)C#CC(C)(O)CC(C)C (stereo not given),outcome,[9],inactive
O=P(OC(CCl)CCl)(OC(CCl)CCl)OC(CCl)CCl,outcome,[5],inactive
